Compounds with a hit are over-represented: about 7.9% of the library has one in this group of screens.
KB-V1 MDR tox = kills drug-selected multidrug resistant KB-V1 cells. 400,000 compounds, 3.4% hits. Potency, µM (highest dose often 46.1 µM), most hits filed as cytotoxic. AID 1347076. KB-V1 MDR cells viability, CellTiter-Glo, 72 h; note: nearly all actives have a fitted effect of over 60% in size
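Following 72 h at 37 degrees C with compound, KB-V1 cell viability was read by CellTiter-Glo luminescence, medium being phenol-red-free DMEM plus 10% FBS; concentration-response parameters came from normalized, curve-fitted qHTS data.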
HT1080 IDH1KD tx = HT-1080 IDH1 knockdown cell toxicity (counter line); HT-1080 IDH1 knockdown viability, ATP luminescence, 48 h; Potency, µM (doses to about 46.1 µM), usual class: cytotoxic; 360,000 compounds, 2% hits; AID 686971
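IDH1KD HT-1080 cells, 750/well, RPMI + 5% FBS; compound pinned after 2 h settling; 48 h, 37 °C; CellTiter-Glo luminescence; % activity normalised to DMSO and no-cell wells; curves fitted, classed by r2 and efficacy.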
SW480 rereplic = inducers of DNA re-replication in SW480 colon cancer cells | SW480 DNA re-replication, Hoechst DNA content imaging, 48 h | Potency, µM (doses to about 46.1 µM), most hits filed as activators | 340,000 compounds, 1.8% hits; note: nearly all actives have a fitted effect of over 55% in size
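First, 250 cells per well were seeded. Next, compound or vehicle (23 nL) was pinned in, plates sat 48 hr at 37 C. Finally Hoechst was added for 40 min before fluorescence scanning.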
MCF10A rereplic = DNA re-replication induction in MCF 10a cells. MCF 10A DNA re-replication, Hoechst nuclear intensity, 48 h. Potency, µM (series often up to 46.1 µM), most hits filed as activators. 350,000 compounds, 2.9% hits; note: nearly all actives have a fitted effect of over 50% in size
HT1080NT lethal = kills 2HG-producing HT-1080-NT fibrosarcoma cells. Potency, µM (top dose mostly 46.1 µM), usual class: cytotoxic. AID 686970. 360,000 compounds, 1.6% hits. HT-1080-NT fibrosarcoma viability, CellTiter-Glo ATP luminescence, 48 h;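 note: NT is the 2HG producing partner of a matched IDH1 knockdown line; nearly all actives have a fitted effect of over 55% in size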
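Luminescent CellTiter-Glo readout after 48 hours of compound exposure at 37 degrees C defined viability of HT-1080-NT cells. Activity was normalized to DMSO wells and cell-free media wells; concentration-response curves were fitted and assigned curve classes.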
KB-3-1 cytotox = KB-3-1 parental cell cytotoxicity. KB-3-1 viability, CellTiter-Glo ATP luminescence, 72 h. Potency, µM (top dose mostly 46.1 µM), usual class: cytotoxic. 400,000 compounds, 1.4% hits; note: nearly all actives have a fitted effect of over 60% in size
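Multi-concentration cytotoxicity screen in KB-3-1 cells grown in DMEM lacking phenol red with 10% FBS. After 72 h at 37 °C with compound, ATP-dependent luminescence was recorded.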
Hits are given with their value; i = inactive; ? = inconclusive; nt = no result given; [ ] = dose if it differs, or a comment. Calls come from the whole dose curve; as a rule, active = well fitted curve in the direction sought with a large enough effect; inconclusive = small, poorly fitted or top-dose-only effect, or another doubt; inactive = no such curve, though single readings can be large; an effect the other way counts as inactive or inconclusive.

SMILES | KB-V1 MDR tox | HT1080 IDH1KD tx | SW480 rereplic | MCF10A rereplic | HT1080NT lethal | KB-3-1 cytotox
O=C(C[n+]1ccc2ccccc2c1)c1ccc(NC(=O)c2ccccc2)cc1 | i | i | i | i | i | 20.6µM
CN(Cc1ccccc1)C(c1cc2ccccc2o1)c1nnnn1C(C)(C)C (configuration not stated) | i | i | nt | nt | i | ?
CCn1c(C)cc(C(=O)CSc2nnnn2C2CCCC2)c1C | 9.2µM | i | i | ? | i | i
CCOc1ccc(NC(=O)Cn2c(=O)c(CNc3ccc(CC)cc3)cc3cc4c(cc32)OCO4)cc1 | i | nt | nt | nt | nt | i
CC(=O)NC(C)(c1ccccc1)c1nc(/C=C/c2ccccc2)cs1 (configuration not stated) | i | i | nt | nt | i | i
CC(C)CC(=O)NC(NC(=S)Nc1ccccc1)C(Cl)(Cl)Cl (configuration not stated) | ? | ? | i | i | i | i
CCc1ccc(NS(=O)(=O)c2ccc(OC)c(C)c2)cc1 | 18.4µM | i | i | ? | i | i
COc1ccc2c(Cn3cnc4cc([N+](=O)[O-])ccc4c3=O)cc(=O)oc2c1 | 4.6µM | 2.6µM | 5.8µM | 9.2µM | 3.7µM | 4.6µM
Cn1c(=O)cc(OCC(=O)NCc2ccc(F)cc2Cl)c2ccccc21 | i | nt | nt | nt | nt | i
CCOC(=O)[C@H]1[C@H]2COc3ccc(Cl)cc3[C@@H]2N2C(=O)c3cc(F)c(F)cc3NC(=O)[C@@]12C | ? | ? | i | i | i | 23µM
CCC(=O)N1CCc2cc(Br)cc(S(=O)(=O)N3CCCC(C(=O)NCc4ccc(C)cc4)C3)c21 (configuration not stated) | i | nt | nt | nt | nt | i
CCCCSc1nnc([C@H](C)NC(=O)OC(C)(C)C)o1 | 13µM | i | i | i | i | i
Cc1occc1-c1nnc(SCC(=O)NC(C)(C)C)n1C(C)c1ccccc1 (configuration not stated) | i | i | i | i | i | i
Cc1cccc(N2CCN(C(=O)c3ccc(S(=O)(=O)N(C)c4ccccc4)cc3)CC2)c1C | 23µM | 7.3µM | 10µM | 5.2µM | ? | ?
CCOC(=O)CN1N=C(/C=C/c2ccc(OCC)cc2)CCC1=O | ? | i | i | i | i | i
NC(CSSCC(N)C(=O)O)C(=O)O (configuration not stated) | nt | nt | i | i | nt | nt
CCC1(C)CC(CCNS(=O)(=O)c2ccc(C)cc2)(c2ccc(C)cc2)CCO1 (configuration not stated) | ? | ? | i | ? | ? | ?
CN=c1sc(C(=O)Nc2ccccc2)c(C)n1C | i | i | i | i | i | i
COc1ccc(N2CCN(C(=O)CN(Cc3ccccc3)S(C)(=O)=O)CC2)cc1 | i | i | i | i | i | i
O=C(Nc1ccc(Br)cc1)C1CCN(C(=O)c2ccco2)CC1 | 21µM | i | i | i | i | i
N#CC1=C(N)NC(SCc2ccc(F)cc2)=C(C#N)C12CCCCC2 | ? | 23.1µM | ? | 8.2µM | 20.6µM | 23.1µM
CCOC(=O)Cc1csc(NC(=O)CSc2nnc(-n3nc(C)cc3C)c3ccccc23)n1 | 20.6µM | i | i | i | i | i
C=CCn1c(O)c(C2=c3ccccc3=NC2=O)c2ccccc21 | i | 21µM | ? | ? | 23µM | ?
CCOC(=O)N1CCN(S(=O)(=O)c2ccc(C(=O)NNc3nc4c(C)cc(C)cc4s3)cc2)CC1 | ? | ? | 5.8µM | ? | ? | ?
NCC1CCN(c2nc3ccccc3c3c2CCCC3)CC1 | 15µM | ? | ? | ? | i | 23µM
COc1cc(CCNC2=CC(=O)c3ncccc3C2=O)ccc1O | 7.31µM | 14.6µM | 14.6µM | ? | ? | 5.8µM
CC(C)=CCc1c2c(c3occ(-c4ccc(O)c(O)c4)c(=O)c3c1O)C=CC(C)(C)O2 | i | ? | i | 9.2µM | ? | ?
COC(=O)c1cc(C(=O)N2CCN(c3ncccn3)CC2)cc([N+](=O)[O-])c1 | ? | i | i | i | i | i
Cc1ccnc(NC(=O)CSc2ccc3c(c2)OCCO3)c1 | 18µM | i | i | i | i | i

Compound activity deposited in PubChem by National Center for Advancing Translational Sciences (NCATS).
